Tests used:
Test in all cases: DAPPL (digital affinity profiling via proximity ligation, sequencing); 10 mM Tris-HCl pH 7.5, 50 mM NaCl, 1 mM DTT, 4% glycerol, room temperature, 30 min; GST-TFs on glutathione beads, 16-mer random dsDNA library, 0.1% formaldehyde crosslink after washing; high values mean tight binding
[1] = target: T1, FEV (Homo sapiens, UniProt Q99581 1-238); conditions: protein: recombinant; tags: N-terminal GST; dsDNA, one strand shown
T1 sequence: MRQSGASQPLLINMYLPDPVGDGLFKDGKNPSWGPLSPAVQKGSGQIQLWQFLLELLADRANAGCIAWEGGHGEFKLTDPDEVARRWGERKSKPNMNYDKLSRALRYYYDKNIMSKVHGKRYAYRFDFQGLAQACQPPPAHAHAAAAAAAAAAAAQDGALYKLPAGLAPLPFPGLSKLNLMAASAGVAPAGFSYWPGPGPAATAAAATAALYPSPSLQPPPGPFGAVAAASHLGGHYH
Summary of the method: (§1)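 Human transcription factors were made in yeast as GST fusions, captured on glutathione beads and barcoded with DNA. With a tag-only sample included, the pool was incubated with 200 nmole of a random double-stranded 16-mer DNA library in Tris/NaCl/DTT/glycerol buffer at room temperature for 30 min, then crosslinked with 0.1% formaldehyde after washing, ligated by proximity, amplified and sequenced. For binding signal, each hexamer's read frequency for a factor is divided by its frequency for the tag-only sample.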

[2] = target: ETV5 (Homo sapiens, UniProt P41161 1-510); conditions: protein: recombinant; tags: N-terminal GST; dsDNA, one strand shown
Summary of the method: as §1

[3] = target: HSF1 (Homo sapiens, UniProt Q00613 1-529); conditions: protein: recombinant; tags: N-terminal GST; chain copies: 3; dsDNA, one strand shown
Summary of the method: as §1

[4] = target: T2, SPIC (Homo sapiens, UniProt Q8N5J4 1-248); conditions: protein: recombinant; tags: N-terminal GST; dsDNA, one strand shown
T2 sequence: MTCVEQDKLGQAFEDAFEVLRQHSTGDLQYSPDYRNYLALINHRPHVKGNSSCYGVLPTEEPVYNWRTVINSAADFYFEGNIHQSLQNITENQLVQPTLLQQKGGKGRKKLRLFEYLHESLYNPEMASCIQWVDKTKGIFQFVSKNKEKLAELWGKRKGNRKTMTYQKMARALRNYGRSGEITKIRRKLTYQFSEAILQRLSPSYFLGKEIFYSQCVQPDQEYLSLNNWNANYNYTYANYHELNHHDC
Summary of the method: as §1

[5] = target: ELF4 (Homo sapiens, UniProt Q99607 1-663); conditions: protein: recombinant; tags: N-terminal GST; dsDNA, one strand shown
Summary of the method: as §1

[6] = target: T3, ELK4 (Homo sapiens, UniProt P28324-2 1-405); conditions: protein: recombinant; tags: N-terminal GST; dsDNA, one strand shown
T3 sequence: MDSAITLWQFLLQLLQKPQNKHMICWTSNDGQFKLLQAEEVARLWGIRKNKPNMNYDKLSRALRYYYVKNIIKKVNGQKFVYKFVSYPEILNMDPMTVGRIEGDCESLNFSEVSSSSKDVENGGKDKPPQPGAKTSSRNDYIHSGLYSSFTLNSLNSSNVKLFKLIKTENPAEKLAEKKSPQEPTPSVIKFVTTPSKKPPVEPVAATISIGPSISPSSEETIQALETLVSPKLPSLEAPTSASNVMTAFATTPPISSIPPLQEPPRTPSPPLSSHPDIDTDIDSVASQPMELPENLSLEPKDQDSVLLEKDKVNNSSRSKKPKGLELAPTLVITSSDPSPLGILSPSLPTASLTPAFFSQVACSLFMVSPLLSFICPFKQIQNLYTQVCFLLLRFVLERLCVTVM
Summary of the method: as §1

[7] = target: T4, ETV2 (Homo sapiens, UniProt O00321 1-342); conditions: protein: recombinant; tags: N-terminal GST; dsDNA, one strand shown
T4 sequence: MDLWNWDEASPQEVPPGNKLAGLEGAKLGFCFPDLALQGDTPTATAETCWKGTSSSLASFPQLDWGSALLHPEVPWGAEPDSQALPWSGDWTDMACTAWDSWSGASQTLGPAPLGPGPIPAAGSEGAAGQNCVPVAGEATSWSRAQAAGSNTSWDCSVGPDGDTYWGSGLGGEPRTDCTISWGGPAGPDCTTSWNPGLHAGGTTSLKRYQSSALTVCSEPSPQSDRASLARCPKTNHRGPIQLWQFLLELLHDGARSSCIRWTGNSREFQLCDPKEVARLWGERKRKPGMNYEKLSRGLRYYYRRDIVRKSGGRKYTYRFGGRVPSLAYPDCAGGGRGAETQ
Summary of the method: as §1

[8] = target: T5, ELF3 (Homo sapiens, UniProt P78545 1-371); conditions: protein: recombinant; tags: N-terminal GST; dsDNA, one strand shown
T5 sequence: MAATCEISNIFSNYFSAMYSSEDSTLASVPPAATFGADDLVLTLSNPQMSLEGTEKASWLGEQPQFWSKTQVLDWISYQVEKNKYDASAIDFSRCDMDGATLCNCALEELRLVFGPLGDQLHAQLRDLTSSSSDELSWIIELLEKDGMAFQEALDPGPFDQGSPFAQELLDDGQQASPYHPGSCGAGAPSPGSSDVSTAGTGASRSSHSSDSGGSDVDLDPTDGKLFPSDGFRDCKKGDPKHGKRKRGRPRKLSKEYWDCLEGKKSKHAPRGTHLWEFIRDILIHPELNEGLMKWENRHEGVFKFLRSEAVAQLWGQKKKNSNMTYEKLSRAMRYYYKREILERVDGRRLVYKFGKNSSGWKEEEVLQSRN
Summary of the method: as §1

[9] = target: CRX (Homo sapiens, UniProt O43186 1-299); conditions: protein: recombinant; tags: N-terminal GST; dsDNA, one strand shown
Summary of the method: as §1

[10] = target: ETV1 (Homo sapiens, UniProt P50549 1-477); conditions: protein: recombinant; tags: N-terminal GST; dsDNA, one strand shown
Summary of the method: as §1

[11] = target: T6, ERF (Homo sapiens, UniProt P50548 1-548); conditions: protein: recombinant; tags: N-terminal GST; dsDNA, one strand shown
T6 sequence: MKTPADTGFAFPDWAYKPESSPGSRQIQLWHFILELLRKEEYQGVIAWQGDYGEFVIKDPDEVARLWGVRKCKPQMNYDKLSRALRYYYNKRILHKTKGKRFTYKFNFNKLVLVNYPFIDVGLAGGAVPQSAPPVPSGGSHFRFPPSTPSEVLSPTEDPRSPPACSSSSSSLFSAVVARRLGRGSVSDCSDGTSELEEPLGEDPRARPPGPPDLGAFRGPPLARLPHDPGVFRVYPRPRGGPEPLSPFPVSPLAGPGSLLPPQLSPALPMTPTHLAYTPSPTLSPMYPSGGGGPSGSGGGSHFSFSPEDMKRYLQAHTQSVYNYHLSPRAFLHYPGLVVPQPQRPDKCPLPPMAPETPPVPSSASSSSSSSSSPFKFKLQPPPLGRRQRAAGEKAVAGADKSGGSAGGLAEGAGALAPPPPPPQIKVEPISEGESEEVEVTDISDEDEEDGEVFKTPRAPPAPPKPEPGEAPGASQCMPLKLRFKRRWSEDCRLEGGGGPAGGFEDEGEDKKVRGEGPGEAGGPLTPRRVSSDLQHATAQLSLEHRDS
Summary of the method: as §1

[12] = target: T7, ETV3L (Homo sapiens, UniProt Q6ZN32 1-361); conditions: protein: recombinant; tags: N-terminal GST; dsDNA, one strand shown
T7 sequence: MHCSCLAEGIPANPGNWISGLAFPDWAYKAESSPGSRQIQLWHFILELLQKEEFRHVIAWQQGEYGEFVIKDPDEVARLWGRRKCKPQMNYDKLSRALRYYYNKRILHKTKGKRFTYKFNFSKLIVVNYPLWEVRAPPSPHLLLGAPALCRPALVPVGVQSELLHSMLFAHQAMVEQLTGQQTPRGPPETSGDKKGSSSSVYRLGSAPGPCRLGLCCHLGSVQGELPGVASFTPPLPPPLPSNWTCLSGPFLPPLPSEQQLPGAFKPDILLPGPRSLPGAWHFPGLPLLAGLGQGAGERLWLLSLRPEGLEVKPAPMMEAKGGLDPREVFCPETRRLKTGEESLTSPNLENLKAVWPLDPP
Summary of the method: as §1

[13] = target: T8, ETS2 (Homo sapiens, UniProt P15036 1-469); conditions: protein: recombinant; tags: N-terminal GST; dsDNA, one strand shown
T8 sequence: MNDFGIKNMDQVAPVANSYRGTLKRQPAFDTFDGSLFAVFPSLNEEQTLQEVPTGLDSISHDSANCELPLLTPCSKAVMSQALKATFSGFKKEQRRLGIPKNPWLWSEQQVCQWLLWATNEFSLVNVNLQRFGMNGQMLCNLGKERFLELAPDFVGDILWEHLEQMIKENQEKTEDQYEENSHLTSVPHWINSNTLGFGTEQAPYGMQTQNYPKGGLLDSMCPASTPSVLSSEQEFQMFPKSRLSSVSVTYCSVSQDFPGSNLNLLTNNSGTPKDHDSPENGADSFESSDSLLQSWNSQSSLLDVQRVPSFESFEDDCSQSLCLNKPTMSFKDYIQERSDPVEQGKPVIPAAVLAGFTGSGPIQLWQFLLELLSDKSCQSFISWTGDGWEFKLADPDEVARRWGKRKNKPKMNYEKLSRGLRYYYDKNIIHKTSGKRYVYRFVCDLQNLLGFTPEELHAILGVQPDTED
Summary of the method: as §1

[14] = target: T9, SPDEF (Homo sapiens, UniProt O95238 1-335); conditions: protein: recombinant; tags: N-terminal GST; dsDNA, one strand shown
T9 sequence: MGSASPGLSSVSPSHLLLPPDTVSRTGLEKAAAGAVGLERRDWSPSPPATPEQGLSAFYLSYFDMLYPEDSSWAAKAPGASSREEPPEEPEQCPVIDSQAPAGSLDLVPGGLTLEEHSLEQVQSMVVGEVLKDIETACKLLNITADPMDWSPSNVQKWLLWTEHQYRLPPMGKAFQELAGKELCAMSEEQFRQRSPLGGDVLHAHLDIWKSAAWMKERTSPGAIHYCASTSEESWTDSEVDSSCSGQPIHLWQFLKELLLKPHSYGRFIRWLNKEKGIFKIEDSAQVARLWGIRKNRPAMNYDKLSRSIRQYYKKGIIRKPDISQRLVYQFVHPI
Summary of the method: as §1

[15] = target: T10, ETV7 (Homo sapiens, UniProt Q9Y603 1-341); conditions: protein: recombinant; tags: N-terminal GST; dsDNA, one strand shown
T10 sequence: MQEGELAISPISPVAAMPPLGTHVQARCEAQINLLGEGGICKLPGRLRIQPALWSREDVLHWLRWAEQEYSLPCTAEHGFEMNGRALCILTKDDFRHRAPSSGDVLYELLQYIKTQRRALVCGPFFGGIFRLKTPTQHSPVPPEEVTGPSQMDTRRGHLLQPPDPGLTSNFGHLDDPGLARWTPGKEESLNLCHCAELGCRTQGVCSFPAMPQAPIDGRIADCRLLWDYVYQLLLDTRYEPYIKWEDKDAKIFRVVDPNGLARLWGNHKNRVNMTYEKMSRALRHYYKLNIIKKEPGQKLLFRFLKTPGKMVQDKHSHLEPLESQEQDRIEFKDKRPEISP
Summary of the method: as §1

[16] = target: T11, ELF5 (Homo sapiens, UniProt Q9UKW6-2 1-255); conditions: protein: recombinant; tags: N-terminal GST; dsDNA, one strand shown
T11 sequence: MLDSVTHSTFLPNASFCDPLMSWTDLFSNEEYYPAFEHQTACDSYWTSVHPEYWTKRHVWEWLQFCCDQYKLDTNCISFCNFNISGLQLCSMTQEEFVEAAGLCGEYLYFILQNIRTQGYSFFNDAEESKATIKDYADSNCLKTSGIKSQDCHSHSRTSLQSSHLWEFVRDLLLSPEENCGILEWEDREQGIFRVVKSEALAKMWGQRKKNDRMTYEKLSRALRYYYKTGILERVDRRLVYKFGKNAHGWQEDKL
Summary of the method: as §1

[17] = target: T12, ETV3 (Homo sapiens, UniProt P41162-2 1-143); conditions: protein: recombinant; tags: N-terminal GST; dsDNA, one strand shown
T12 sequence: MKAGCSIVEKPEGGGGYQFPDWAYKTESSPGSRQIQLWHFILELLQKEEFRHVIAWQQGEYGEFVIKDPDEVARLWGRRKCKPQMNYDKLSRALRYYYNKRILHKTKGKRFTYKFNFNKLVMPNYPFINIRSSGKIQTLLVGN
Summary of the method: as §1

[18] = target: ETV6 (Homo sapiens, UniProt P41212 1-452); conditions: protein: recombinant; tags: N-terminal GST; dsDNA, one strand shown
Summary of the method: as §1

ETV5, sequence (P41161 whole entry): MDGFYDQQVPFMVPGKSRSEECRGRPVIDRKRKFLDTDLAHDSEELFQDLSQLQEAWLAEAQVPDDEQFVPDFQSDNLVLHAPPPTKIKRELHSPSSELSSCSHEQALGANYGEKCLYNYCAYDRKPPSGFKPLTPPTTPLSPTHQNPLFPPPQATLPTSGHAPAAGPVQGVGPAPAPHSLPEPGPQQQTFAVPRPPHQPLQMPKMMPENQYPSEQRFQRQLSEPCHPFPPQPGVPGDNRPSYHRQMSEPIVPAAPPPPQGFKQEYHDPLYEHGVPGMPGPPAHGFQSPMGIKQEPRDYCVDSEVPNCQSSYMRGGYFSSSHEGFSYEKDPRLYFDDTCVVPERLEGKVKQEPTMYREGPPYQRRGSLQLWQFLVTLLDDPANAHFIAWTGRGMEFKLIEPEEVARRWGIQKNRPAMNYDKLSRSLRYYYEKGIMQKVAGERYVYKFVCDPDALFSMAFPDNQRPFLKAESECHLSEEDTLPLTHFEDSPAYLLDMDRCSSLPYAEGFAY
ELF4, sequence (Q99607 whole entry): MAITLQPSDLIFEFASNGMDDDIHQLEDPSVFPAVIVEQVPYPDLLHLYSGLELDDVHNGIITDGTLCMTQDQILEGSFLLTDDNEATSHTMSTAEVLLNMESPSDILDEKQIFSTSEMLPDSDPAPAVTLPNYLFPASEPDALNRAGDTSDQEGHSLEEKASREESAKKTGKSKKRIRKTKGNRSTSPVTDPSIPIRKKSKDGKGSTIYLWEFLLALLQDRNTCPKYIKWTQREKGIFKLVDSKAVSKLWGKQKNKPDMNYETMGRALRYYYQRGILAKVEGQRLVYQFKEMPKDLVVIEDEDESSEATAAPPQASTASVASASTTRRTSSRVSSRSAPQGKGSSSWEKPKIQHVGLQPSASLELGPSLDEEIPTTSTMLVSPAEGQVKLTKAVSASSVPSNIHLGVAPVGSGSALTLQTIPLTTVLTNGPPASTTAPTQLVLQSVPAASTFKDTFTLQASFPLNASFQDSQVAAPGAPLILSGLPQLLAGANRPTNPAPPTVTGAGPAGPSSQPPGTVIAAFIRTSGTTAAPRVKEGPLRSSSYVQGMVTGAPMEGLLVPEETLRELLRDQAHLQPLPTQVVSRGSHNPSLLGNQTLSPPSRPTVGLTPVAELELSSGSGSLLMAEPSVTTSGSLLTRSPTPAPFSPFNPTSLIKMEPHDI
HSF1, sequence (Q00613 whole entry): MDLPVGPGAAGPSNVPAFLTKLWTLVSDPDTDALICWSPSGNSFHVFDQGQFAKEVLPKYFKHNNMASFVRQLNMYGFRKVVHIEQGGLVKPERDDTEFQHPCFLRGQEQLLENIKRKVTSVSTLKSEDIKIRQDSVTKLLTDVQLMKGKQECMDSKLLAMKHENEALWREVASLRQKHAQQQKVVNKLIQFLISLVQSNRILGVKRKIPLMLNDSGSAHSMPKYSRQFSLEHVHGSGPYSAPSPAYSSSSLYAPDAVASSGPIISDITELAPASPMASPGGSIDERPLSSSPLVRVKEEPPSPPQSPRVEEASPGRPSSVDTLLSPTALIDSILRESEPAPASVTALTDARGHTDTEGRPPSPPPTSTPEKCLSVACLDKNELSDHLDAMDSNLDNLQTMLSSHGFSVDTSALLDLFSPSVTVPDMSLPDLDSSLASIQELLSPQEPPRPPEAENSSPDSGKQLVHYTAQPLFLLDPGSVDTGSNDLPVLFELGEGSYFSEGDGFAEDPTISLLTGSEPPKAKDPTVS
CRX, sequence (O43186 whole entry): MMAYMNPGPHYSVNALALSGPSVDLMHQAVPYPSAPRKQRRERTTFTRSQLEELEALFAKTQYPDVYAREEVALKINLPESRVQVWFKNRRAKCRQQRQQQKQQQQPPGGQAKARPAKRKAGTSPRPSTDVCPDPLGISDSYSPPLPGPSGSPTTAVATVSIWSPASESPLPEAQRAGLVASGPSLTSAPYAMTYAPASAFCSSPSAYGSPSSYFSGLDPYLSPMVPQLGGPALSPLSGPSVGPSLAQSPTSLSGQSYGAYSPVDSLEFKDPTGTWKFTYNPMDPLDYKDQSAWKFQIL
ETV1, sequence (P50549 whole entry): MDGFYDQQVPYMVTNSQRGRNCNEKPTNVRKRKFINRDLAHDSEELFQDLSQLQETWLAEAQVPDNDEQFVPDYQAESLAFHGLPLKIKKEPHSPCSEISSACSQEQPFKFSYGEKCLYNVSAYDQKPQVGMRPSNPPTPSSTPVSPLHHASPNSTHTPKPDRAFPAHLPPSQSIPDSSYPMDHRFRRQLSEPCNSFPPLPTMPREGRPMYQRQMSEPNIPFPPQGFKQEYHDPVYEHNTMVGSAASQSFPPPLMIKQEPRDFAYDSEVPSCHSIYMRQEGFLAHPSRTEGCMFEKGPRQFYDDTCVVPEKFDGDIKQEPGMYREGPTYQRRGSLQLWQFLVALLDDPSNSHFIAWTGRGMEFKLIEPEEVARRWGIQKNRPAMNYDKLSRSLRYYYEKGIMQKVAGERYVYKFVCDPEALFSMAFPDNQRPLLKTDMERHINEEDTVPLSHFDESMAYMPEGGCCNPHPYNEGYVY
ETV6, sequence (P41212 whole entry): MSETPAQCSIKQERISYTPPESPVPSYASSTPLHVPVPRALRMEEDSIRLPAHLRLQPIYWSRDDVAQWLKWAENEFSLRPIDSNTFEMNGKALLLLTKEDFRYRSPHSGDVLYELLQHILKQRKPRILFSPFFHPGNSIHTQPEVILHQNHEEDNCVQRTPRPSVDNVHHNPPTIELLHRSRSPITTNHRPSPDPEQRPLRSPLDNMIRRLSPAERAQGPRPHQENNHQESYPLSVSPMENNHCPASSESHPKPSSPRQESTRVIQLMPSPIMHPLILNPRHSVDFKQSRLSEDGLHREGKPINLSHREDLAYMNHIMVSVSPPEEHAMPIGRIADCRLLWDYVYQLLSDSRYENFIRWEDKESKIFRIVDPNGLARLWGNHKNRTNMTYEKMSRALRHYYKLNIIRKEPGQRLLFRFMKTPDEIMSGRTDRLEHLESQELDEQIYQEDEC

Sequence	binding signal [1]	binding signal [2]	binding signal [3]	binding signal [4]	binding signal [5]	binding signal [6]	binding signal [7]	binding signal [8]	binding signal [9]	binding signal [10]	binding signal [11]	binding signal [12]	binding signal [13]	binding signal [14]	binding signal [15]	binding signal [16]	binding signal [17]	binding signal [18]
GATTCT	1.13 fold enrichment (6-mer frequency, TF over GST control)	1.18 fold enrichment (6-mer frequency, TF over GST control)	2.08 fold enrichment (6-mer frequency, TF over GST control)	1.11 fold enrichment (6-mer frequency, TF over GST control)	1.19 fold enrichment (6-mer frequency, TF over GST control)	1.36 fold enrichment (6-mer frequency, TF over GST control)	1.15 fold enrichment (6-mer frequency, TF over GST control)	1.05 fold enrichment (6-mer frequency, TF over GST control)	1.58 fold enrichment (6-mer frequency, TF over GST control)	1.25 fold enrichment (6-mer frequency, TF over GST control)	1.13 fold enrichment (6-mer frequency, TF over GST control)	1.17 fold enrichment (6-mer frequency, TF over GST control)	1.23 fold enrichment (6-mer frequency, TF over GST control)	1.09 fold enrichment (6-mer frequency, TF over GST control)	1.23 fold enrichment (6-mer frequency, TF over GST control)	1.11 fold enrichment (6-mer frequency, TF over GST control)	1.28 fold enrichment (6-mer frequency, TF over GST control)	1.19 fold enrichment (6-mer frequency, TF over GST control)
TCTCCT	1.43 fold enrichment (6-mer frequency, TF over GST control)	1.33 fold enrichment (6-mer frequency, TF over GST control)	1.55 fold enrichment (6-mer frequency, TF over GST control)	1.59 fold enrichment (6-mer frequency, TF over GST control)	1.51 fold enrichment (6-mer frequency, TF over GST control)	1.38 fold enrichment (6-mer frequency, TF over GST control)	1.43 fold enrichment (6-mer frequency, TF over GST control)	1.7 fold enrichment (6-mer frequency, TF over GST control)	1.55 fold enrichment (6-mer frequency, TF over GST control)	1.49 fold enrichment (6-mer frequency, TF over GST control)	1.34 fold enrichment (6-mer frequency, TF over GST control)	1.73 fold enrichment (6-mer frequency, TF over GST control)	1.52 fold enrichment (6-mer frequency, TF over GST control)	1.32 fold enrichment (6-mer frequency, TF over GST control)	1.46 fold enrichment (6-mer frequency, TF over GST control)	1.41 fold enrichment (6-mer frequency, TF over GST control)	1.41 fold enrichment (6-mer frequency, TF over GST control)	1.44 fold enrichment (6-mer frequency, TF over GST control)

— publication PMC7862700, “An all-to-all approach to the identification of sequence-specific readers for epigenetic DNA modifications on cytosine”
